The subject of experiment [1] is Plasmodium falciparum Sir2 (PF13_0152, Sir2A). Put plainly: Plasmodium falciparum Sir2A binding compounds – biochemical, small-molecule microarray, 635 nm fluorescence, primary screen (AID 1098).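 Also: score merges spot fluorescence intensity with its signal-to-noise ratio.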 The note with it: fluorescence 635 nm, higher = more signal.
Experiment [2] in a line: probe aDKK1 binding to arrayed compounds – biochemical, biotinylated probe, 635/667 nm fluorescence, primary screen (AID 1099).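 Also: score merges 667nm spot fluorescence with signal to noise across triplicate slides.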 The following applies: small-molecule microarray, higher = more signal.
Experiment [3] can be described thus: probe aCHRDL2 binding to arrayed compounds – biochemical, biotinylated probe, 635/667 nm fluorescence, primary screen (AID 1100). The following applies: small-molecule microarray, higher = more signal.
Experiment [4] is described as follows: change in splice reporter luminescence, either direction, cell-based, HEK293, spliceosome inhibition project, primary screen (AID 1101).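 Also: HEK293 cells carrying a splicing-competent luciferase reporter gene; test concentration not given here.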 The following applies: HEK293 splicing luciferase reporter, 24 h, higher = more signal, called active from +8 up or from −8 down. (In general: Reporter assays use an easily measured gene product as a stand-in for the process of interest.)

Experiment [5] concerns the target Fibroblast growth factor 10 (Homo sapiens) (UniProt O15520). Put plainly: compounds binding fibroblast growth factor 10 – biochemical, small-molecule microarray, 635 nm fluorescence, primary screen (AID 1102). The note with it: FGF10 binding, fluorescence 635 nm, higher = more signal.
The test system of experiment [6] is glycogen synthase kinase-3 (GSK3A per assay name; protocol says GSK3B). Put plainly: compounds binding glycogen synthase kinase-3 – biochemical, small-molecule microarray, 635 nm fluorescence, GSK3A, primary screen (AID 1103). Also: the record names both GSK3A and GSK3B. The following applies: fluorescence 635 nm, higher = more signal.
The target in experiment [7] is Epidermal growth factor receptor (Homo sapiens) (UniProt P00533). Put plainly: compounds binding epidermal growth factor receptor – biochemical, small-molecule microarray, 635 nm fluorescence, primary screen (AID 1104).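 Also: score merges 667 nm emission intensity with spot signal to noise over triplicate slides.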 The following applies: EGFR binding, higher = more signal.
Experiment [8] deals with Follistatin-related protein 3 (Homo sapiens) (UniProt O95633). Put plainly: compounds binding follistatin-related protein 3 – biochemical, small-molecule microarray, 635 nm fluorescence, primary screen (AID 1105).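 Also: score merges emission near 667 nm and signal to noise per printed spot across three slides.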 The note with it: FSTL3 binding, higher = more signal.
In experiment [9] the target is Dickkopf-related protein 1 (Homo sapiens) (UniProt O94907). Put plainly: small molecules binding DKK1 protein – biochemical, small-molecule microarray, 635 nm fluorescence scan, primary screen (AID 1106).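 Also: score merges emission near 667 nm with signal to noise over three replicate slides.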 The following applies: higher = more signal.
The subject of experiment [10] is Inhibin beta A chain (activin A). Put plainly: small molecules binding activin A – biochemical, small-molecule microarray, 635 nm fluorescence scan, primary screen (AID 1107).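 Also: mouse activin A protein probed at 4.33 µg/mL on printed slides; score merges bound-protein fluorescence near 667 nm with spot signal-to-noise.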 The following applies: INHBA, higher = more signal.
Experiment [11] concerns Human papillomavirus type 1a protein E7 (residues 44-93). Nature of the experiment: small molecules binding HPV E7 44-93 – biochemical, small-molecule microarray, residues 44-93, 635 nm fluorescence, primary screen (AID 1108).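 Also: E7 fragment applied at 1 µg/mL in TBST for 1 h at 4 C; score combines spot fluorescence with its signal to noise ratio.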 The following applies: fluorescence 635 nm, higher = more signal.
Experiment [12] in a line: hepatitis C replication reporter changes, two-sided – Huh7 cells, luciferase reporter, HCV replication inhibitor project, primary screen (AID 1109).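 Also: huh7 hepatoma cells harbouring a luciferase neomycin HCV replicon reporter; luciferase luminescence as measure of HCV replicon replication; test concentration not given here.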 The following applies: Huh7 HCV replicon luciferase reporter, 48 h; higher = more signal.
Experiment [13] deals with Left-right determination factor 2 (Homo sapiens) (UniProt O00292). Put plainly: small molecules binding LEFTY2 protein – biochemical, small-molecule microarray, 635 nm fluorescence scan, primary screen (AID 1110). The following applies: higher = more signal.
Experiment [14] addresses Calmodulin-1 (Homo sapiens) (UniProt P0DP23). Put plainly: small molecules binding calmodulin-1 with EGTA – biochemical, small-molecule microarray, Cy5-labelled CALM1, profiling panel (AID 1111).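 Also: labelled calmodulin applied in Tris saline Tween buffer holding calcium plus EGTA and DTT.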 The note with it: Cy5-CALM1 binding fluorescence, higher = more signal.
For experiment [15] the target is unchanged. Put plainly: small molecules binding Ca-loaded calmodulin-1 – biochemical, small-molecule microarray, Cy5-labelled CALM1, plus calcium, artefact control for SMM control-protein annotation, profiling panel (AID 1112).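 Also: score merges spot fluorescence with signal to noise from triplicate slides.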 The following applies: Cy5-CALM1 binding fluorescence, higher = more signal.
Experiment [16] is described as follows: probe aWnt5a binding to arrayed compounds – biochemical, biotinylated probe, 635/667 nm fluorescence, primary screen (AID 1113).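 Also: score merges 667 nm fluorescence intensity with signal-to-noise per printed feature.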 The note with it: small-molecule microarray, higher = more signal.
The nature of experiment [17]: probe aShh binding to arrayed compounds – biochemical, biotinylated probe, 635/667 nm fluorescence, primary screen (AID 1114).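 Also: probe is biotin-labelled aShh protein from a stem cell growth factor screen; measures binding of labelled protein to compounds printed on the slide; score merges feature fluorescence at 667 nm with signal-to-noise.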 The following applies: small-molecule microarray, higher = more signal.
Experiment [18] can be described thus: probe aNog binding to arrayed compounds – biochemical, biotinylated probe, 635/667 nm fluorescence, primary screen (AID 1115).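 Also: probe is biotinylated aNog protein used at 0.15 µg/mL for 1 h at 4 C; z-score combines 667 nm fluorescence of each spot with its signal to noise.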 The following applies: small-molecule microarray, higher = more signal.
The target in experiment [19] is Torsin-1A-interacting protein 1 (Homo sapiens) (UniProt Q5JTV8). Put plainly: compound microarray binding of lysate hLAP1 – cell lysate, small-molecule microarray, COS7 lysate, 635/667 nm fluorescence, primary screen (AID 1116). The note with it: 635 nm fluorescence, higher = more signal.
Experiment [20] addresses Alpha-bungarotoxin (Bungarus multicinctus) (UniProt P60615). Put plainly: compounds binding labelled alpha-BTX control protein – biochemical, small-molecule microarray, Alexa647 label, 635/667 nm fluorescence, artefact control for SMM control protein annotation, profiling panel (AID 1117). The note with it: alpha-BTX-A647 binding fluorescence, higher = more signal.

The text below walks through data of PubChem BioAssay.

Activity calls are given as the source filed them.

Sequence of Alpha-bungarotoxin (Bungarus multicinctus) (P60615 whole entry, looked up): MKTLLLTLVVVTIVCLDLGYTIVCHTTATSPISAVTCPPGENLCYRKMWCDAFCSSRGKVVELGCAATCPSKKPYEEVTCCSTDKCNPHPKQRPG
Sequence of Torsin-1A-interacting protein 1 (Homo sapiens) (Q5JTV8 whole entry, looked up): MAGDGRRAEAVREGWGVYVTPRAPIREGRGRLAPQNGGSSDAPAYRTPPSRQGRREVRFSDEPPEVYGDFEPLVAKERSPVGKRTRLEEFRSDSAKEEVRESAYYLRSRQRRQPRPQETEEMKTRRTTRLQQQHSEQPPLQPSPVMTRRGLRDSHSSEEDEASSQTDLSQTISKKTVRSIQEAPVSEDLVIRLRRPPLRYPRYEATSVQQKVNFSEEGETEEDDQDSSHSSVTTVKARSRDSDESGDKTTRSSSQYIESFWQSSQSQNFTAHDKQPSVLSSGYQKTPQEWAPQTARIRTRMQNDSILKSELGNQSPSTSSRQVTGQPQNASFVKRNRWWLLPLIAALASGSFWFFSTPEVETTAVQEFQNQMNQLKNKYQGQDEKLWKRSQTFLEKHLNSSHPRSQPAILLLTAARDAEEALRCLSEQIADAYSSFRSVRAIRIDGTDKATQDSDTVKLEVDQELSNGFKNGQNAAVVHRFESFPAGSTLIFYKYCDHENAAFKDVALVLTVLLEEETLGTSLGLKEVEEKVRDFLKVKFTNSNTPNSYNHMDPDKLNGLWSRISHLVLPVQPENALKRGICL
Sequence of Epidermal growth factor receptor (Homo sapiens) (P00533 whole entry, looked up): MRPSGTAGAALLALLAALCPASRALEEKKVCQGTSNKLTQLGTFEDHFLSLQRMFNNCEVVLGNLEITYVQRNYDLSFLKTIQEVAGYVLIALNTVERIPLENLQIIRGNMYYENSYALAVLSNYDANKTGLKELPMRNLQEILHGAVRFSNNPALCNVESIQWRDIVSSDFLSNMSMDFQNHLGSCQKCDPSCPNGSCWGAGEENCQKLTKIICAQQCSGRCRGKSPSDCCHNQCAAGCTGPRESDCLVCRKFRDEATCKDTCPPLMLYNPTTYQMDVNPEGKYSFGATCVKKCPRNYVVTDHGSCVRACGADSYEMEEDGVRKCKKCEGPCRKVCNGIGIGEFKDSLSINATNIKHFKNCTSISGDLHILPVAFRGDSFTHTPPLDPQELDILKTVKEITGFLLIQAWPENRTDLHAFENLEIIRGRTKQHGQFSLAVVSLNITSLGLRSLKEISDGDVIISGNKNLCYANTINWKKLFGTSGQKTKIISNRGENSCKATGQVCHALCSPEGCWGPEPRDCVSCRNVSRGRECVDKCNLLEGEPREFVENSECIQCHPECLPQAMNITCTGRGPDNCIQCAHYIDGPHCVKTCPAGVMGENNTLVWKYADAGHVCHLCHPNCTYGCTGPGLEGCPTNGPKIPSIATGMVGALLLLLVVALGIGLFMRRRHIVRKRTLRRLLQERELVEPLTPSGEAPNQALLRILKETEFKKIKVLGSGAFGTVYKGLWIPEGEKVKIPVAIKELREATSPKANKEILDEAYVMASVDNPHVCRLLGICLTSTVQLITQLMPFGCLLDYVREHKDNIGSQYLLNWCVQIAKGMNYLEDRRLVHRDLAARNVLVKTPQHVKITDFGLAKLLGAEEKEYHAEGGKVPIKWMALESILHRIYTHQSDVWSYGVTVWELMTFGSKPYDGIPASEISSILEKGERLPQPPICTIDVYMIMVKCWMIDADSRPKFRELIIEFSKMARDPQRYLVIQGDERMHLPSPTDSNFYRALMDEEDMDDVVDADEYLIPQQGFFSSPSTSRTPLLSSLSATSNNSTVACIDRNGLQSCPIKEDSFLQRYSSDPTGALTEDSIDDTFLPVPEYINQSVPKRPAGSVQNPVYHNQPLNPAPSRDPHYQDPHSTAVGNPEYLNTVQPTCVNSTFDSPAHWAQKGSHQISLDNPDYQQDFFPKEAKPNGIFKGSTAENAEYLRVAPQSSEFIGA
Sequence of Fibroblast growth factor 10 (Homo sapiens) (O15520 whole entry, looked up): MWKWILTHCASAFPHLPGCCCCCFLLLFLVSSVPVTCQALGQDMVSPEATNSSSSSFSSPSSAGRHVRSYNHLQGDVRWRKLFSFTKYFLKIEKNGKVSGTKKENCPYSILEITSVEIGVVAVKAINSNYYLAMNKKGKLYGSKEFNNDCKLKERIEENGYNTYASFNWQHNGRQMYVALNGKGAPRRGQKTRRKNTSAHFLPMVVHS
Sequence of Left-right determination factor 2 (Homo sapiens) (O00292 whole entry, looked up): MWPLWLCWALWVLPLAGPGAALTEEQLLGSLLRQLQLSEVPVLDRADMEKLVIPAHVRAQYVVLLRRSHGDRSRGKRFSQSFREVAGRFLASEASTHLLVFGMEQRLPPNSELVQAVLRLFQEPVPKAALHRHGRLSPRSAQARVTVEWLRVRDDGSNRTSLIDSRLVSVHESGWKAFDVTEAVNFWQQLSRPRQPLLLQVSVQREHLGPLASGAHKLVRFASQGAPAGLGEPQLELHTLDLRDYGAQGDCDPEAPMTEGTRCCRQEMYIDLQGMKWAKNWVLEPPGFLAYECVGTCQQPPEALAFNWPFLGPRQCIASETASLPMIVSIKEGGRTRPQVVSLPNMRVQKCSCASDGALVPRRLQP
Sequence of Dickkopf-related protein 1 (Homo sapiens) (O94907 whole entry, looked up): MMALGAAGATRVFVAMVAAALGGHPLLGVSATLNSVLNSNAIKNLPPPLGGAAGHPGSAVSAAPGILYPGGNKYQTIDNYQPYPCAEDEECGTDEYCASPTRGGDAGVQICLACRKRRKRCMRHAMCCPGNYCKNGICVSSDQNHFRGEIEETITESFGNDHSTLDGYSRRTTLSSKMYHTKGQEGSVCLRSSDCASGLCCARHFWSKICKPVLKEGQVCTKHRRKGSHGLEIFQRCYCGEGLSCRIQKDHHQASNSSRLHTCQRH
Sequence of Follistatin-related protein 3 (Homo sapiens) (O95633 whole entry, looked up): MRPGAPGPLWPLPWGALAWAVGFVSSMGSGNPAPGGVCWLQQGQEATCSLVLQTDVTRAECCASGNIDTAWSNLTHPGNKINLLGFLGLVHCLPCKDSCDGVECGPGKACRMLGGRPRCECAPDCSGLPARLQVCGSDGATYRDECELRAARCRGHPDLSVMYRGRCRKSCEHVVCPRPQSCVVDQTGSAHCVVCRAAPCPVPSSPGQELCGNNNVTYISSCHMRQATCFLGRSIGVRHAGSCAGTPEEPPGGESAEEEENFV

Consider `CCCCC(O)C1C=CC2C(=O)N(c3ccccc3)C(=O)C2N1Nc1ccc(C(C)C)cc1` (stereo not given), for which the composite z-score in experiment [1] is 0.562; in [2], -0.109; in [3] it was 0.214; in experiment [5] it was 1.05; in experiment [6] it was 1.26; in experiment [7], 0.341. Besides, the composite z-score in experiment [8] was 1.04; in experiment [9], 0.223; in experiment [10], 0.63; in experiment [11], 1.41; in experiment [13], 0.154; in experiment [14], 1.25. In addition, the composite z-score in experiment [15] is 0.304; in experiment [16] it was 0.0974; in [17], 0.0875; in experiment [18] it was -0.503; in experiment [19], -0.236; in experiment [20], 1.06. For the same compound, the figures for the z-score in experiment [4] and in experiment [12] were -0.479 (inactive) and 0.318, respectively.
`[N-]=[N+]=NCc1ccccc1C[C@]1(C(N)=O)N=C(c2ccc(OCCCO)cc2)O[C@H]1c1ccccc1`: the composite z-score was 1 in experiment [1]; 0.774 in [2]; 0.827 in [3]; 0.703 in [5]; 0.854 in experiment [6]; -1.17 in experiment [7]. For the same compound, the composite z-score in [8] is -0.188; in experiment [9], -1.14; in experiment [10], -0.0778; in experiment [11], 1.45; in experiment [13] it was -1.1; in [14], 0.637. For the same compound, the composite z-score was 0.784 in experiment [15]; 0.0003 in [16]; 0.14 in experiment [17]; 0.581 in experiment [18]; 2.27 in [19]; 0.623 in [20]. Further, the values for the z-score in experiment [4] and in experiment [12] were -0.0612 (inactive) and -2.07, respectively.
Consider `COC(=O)c1cn(C[C@@H](Cc2ccccc2)NC(=O)N[C@H](CO)CCc2oc(C(C)=O)c(C(=O)OC)c2C(=O)OC)nn1`, for which the composite z-score in experiment [1] is 0.741; in experiment [2] it was 0.067; in experiment [3], -0.255; in experiment [5], 0.738; in experiment [6], 0.895; in experiment [7] it was 0.452. The composite z-score in [8] was 1.4; in experiment [9], 0.894; in experiment [10], -0.293; in experiment [11], 0.303; in [13], 0.993; in experiment [14] it was -0.335. In addition, the composite z-score was -0.616 in experiment [15]; 0.02 in experiment [16]; -0.283 in experiment [17]; -0.0789 in [18]; 0.862 in [19]; 0.177 in experiment [20]. Further, the z-score was 0.138 (inactive) in [4] and -0.407 in experiment [12].
As for `CN(C)CCCNC(=O)[C@@H]1c2ccccc2C(=O)N(Cc2ccccc2Cl)[C@H]1c1ccc(CO)cc1`, the composite z-score is -0.405 in experiment [1]; 0.0414 in [2]; 0.366 in experiment [3]; -0.497 in experiment [5]; 0.333 in experiment [6]; -0.493 in [7]. Also, the composite z-score in experiment [8] is -0.89; in [9] it was 0.0146; in [10] it was 0.828; in [11], 0.0979; in [13], -0.505; in experiment [14], -0.139. For the same compound, the composite z-score in experiment [15] was -0.464; in experiment [16] it was -0.124; in [17], -0.114; in experiment [18] it was 0.213; in experiment [19], 0.779; in experiment [20], 1.74. Further, the z-score in experiment [4] was -0.738 (inactive); in experiment [12] it was -1.7.
Regarding `CN1C(=O)C2C=CC(C(O)COCc3ccccc3)N(N(c3ccccc3)c3ccccc3)C2C1=O` (stereo not given), the composite z-score is 0.35 in [1]; 0.553 in [2]; 0.815 in [3]; 0.126 in experiment [5]; -0.588 in experiment [6]; 0.238 in [7]. Further, the composite z-score in experiment [8] was 0.127; in experiment [9], -0.674; in experiment [10], -0.101; in [11], 1.31; in experiment [13] it was -0.142; in experiment [14], 1.41. Moreover, the composite z-score in experiment [15] turned out to be 0.667; in experiment [16], 0.0915; in experiment [17], 0.204; in experiment [18], 0.773; in experiment [19], 0.454; in [20], 0.458. Also, the z-score in experiment [4] was 0.915 (inactive); in [12], -1.4.
As for `O=C1O[C@H](c2ccccc2)[C@H](c2ccccc2)N2[C@H]1[C@@H](C(=O)Nc1nc3ccccc3s1)[C@]1(C(=O)Nc3ccccc31)[C@H]2c1ccc(OCCO)cc1`, the composite z-score in experiment [1] amounted to 1.35; in experiment [2], 0.07; in [3], 0.341; in experiment [5], 0.841; in experiment [6], 1.31; in [7], 0.836. Moreover, the composite z-score in experiment [8] is 1.36; in experiment [9] it was 1.31; in [10] it was 0.715; in experiment [11] it was 1.36; in [13], 0.807; in experiment [14], 0.504. Also, the composite z-score in [15] is -0.302; in experiment [16], -0.16; in [17] it was 0.0899; in [18], -0.411; in experiment [19], 0.442; in [20], 1.02. The z-score in experiment [4] is -0.472 (inactive); in experiment [12], -2.64.
Regarding `C=CCNC(=O)[C@H]1[C@@H]2C(=O)O[C@@H](c3ccccc3)[C@@H](c3ccccc3)N2[C@@H](c2ccc(O)cc2)[C@]12C(=O)N(C(=O)OCCOC)c1ccccc12`, the composite z-score was 1.27 in experiment [1]; -0.689 in experiment [2]; -0.0623 in experiment [3]; 1.24 in experiment [5]; 0.226 in experiment [6]; 1.11 in [7]. Moreover, the composite z-score in [8] came out at 0.552; in [9] it was 0.298; in experiment [10], 0.204; in [11], 1.42; in [13], 0.18; in experiment [14] it was 0.763. The composite z-score was -0.0816 in experiment [15]; -0.0573 in experiment [16]; -0.331 in experiment [17]; -0.206 in experiment [18]; 0.793 in experiment [19]; 0.712 in [20]. Further, the z-score in [4] was -1.59 (inactive); in experiment [12], -0.585.
With `COc1cc(OC)c(C(O)C2C=CC3C(=O)N(C)C(=O)C3N2NC(=O)OC(C)(C)C)cc1Br` (stereo not given), the composite z-score was determined as 1.07 in experiment [1]; 0.993 in experiment [2]; 1.15 in experiment [3]; 1.32 in experiment [5]; 1.33 in experiment [6]; 0.26 in experiment [7]. The composite z-score turned out to be 1.41 in [8]; 0.057 in experiment [9]; 0.594 in [10]; 1.45 in experiment [11]; 0.469 in experiment [13]; 1.74 in experiment [14]. Also, the composite z-score came out at 0.767 in [15]; 0.302 in [16]; 0.551 in experiment [17]; 1.71 in experiment [18]; 1.26 in experiment [19]; 1.85 in experiment [20]. The z-score is 1.51 (inactive) in experiment [4] and -0.706 in experiment [12].
